TrxR1 inh: inhibitors of rat thioredoxin reductase 1; O89049; recombinant rTrxR1, NADPH fluorescence consumption, selenite substrate; Potency, µM (top dose mostly 114 µM), for inactives: top-dose activity change, negative = inhibition, most hits filed as inhibitors; 390,000 compounds, 1% hits; AID 588453; note: % is set by controls: 0 for no effect and ±100 for the full control effect; nearly all actives have a fitted effect of over 65% in size
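Rat TrxR1 (90 nM in the dispensed reagent) was pre-reduced with 400 uM NADPH for 5 min at room temperature, then incubated with compound for 15 min. After 400 uM selenite was added, NADPH fluorescence (Ex 340/Em 450 nm) was followed for 8 min.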
TrxR1 substrate: rat thioredoxin reductase 1 substrate activity. O89049. purified TrxR1 substrate turnover, NADPH consumption readout. Potency, µM (top dose mostly 114 µM), without a hit: at the top dose activity change, negative = substrate turnover. 390,000 compounds, 0.01% hits. AID 588456; note: % is set by controls: 0 for no effect and ±100 for the full control effect; nearly all actives have a fitted effect of over 50% in size
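Rat TrxR1, dispensed at 90 nM, was prereduced with 400 uM NADPH (final) for 5 min at ~22 deg C, then incubated with compound 15 min before 400 uM selenite. A first-read NADPH fluorescence drop versus no-compound background flagged substrates.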
VDR inh: vitamin D3 receptor (human) inhibition | P11473 | Potency, µM, for inactives: max response, negative = inhibition, actives largely listed as inhibitors | VDR-SRC2-3 peptide fluorescence polarization, 2 h | 400,000 compounds, 0.93% hits; note: % is set by controls: 0 for no effect and ±100 for the full control effect
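Reagent solutions, kept cold and dark, are dispensed first; compounds are then pinned in at 23 nl, plates briefly spun, and incubated 2 h at ambient temperature. Inhibition of VDR–SRC2-3 peptide binding is read by fluorescence polarization.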
Vif-A3F inh: Vif-A3F binding inhibition | AID 602313 | HeLa A3F-eYFP + Vif (tagged APOBEC3F with the HIV-1 protein that degrades it), YFP fluorescence increase | Potency, µM (titrated, usually from 46.1 µM), inactives show at the highest dose activity, negative = active | 390,000 compounds, 0.2% hits; note: % of control where 0% means no effect; nearly all actives have a fitted effect of over 65% in size
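Fluorescence increase (Ex 488/Em 500-530) after overnight compound treatment at 37 deg C flags inhibition of Vif-driven A3F-eYFP loss in stable HeLa A3F-eYFP/Vif cells seeded overnight beforehand.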
Vif-APOBEC3G blk: inhibitors of Vif-APOBEC3G interaction; Q9HC16; HeLa A3G-eYFP + Vif (tagged APOBEC3G with the HIV-1 protein that degrades it), YFP fluorescence, overnight; Potency, µM (series often up to 46.1 µM), for the others: at the highest dose activity, negative = active, usual class: inhibitors; AID 602310; 410,000 compounds, 0.076% hits; note: % is set by controls: 0 for no effect and ±100 for the full control effect; nearly all actives have a fitted effect of over 60% in size
Target sequence (Q9HC16 whole entry, looked up): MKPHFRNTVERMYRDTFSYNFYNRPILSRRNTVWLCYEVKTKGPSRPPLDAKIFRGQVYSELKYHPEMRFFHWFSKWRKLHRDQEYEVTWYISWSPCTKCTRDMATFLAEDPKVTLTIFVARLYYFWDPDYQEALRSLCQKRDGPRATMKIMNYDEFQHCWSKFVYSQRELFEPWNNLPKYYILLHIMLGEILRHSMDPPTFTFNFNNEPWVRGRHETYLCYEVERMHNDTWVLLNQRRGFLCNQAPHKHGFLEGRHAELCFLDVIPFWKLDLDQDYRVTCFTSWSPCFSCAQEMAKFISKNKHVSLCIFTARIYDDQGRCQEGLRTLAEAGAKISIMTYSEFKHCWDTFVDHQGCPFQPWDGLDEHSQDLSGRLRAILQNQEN
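HeLa cells stably expressing Vif and C-terminally eYFP-tagged A3G, seeded overnight at 37 deg C, then exposed to compound by pintool overnight at 37 deg C. Rise in yellow fluorescence (Ex 488/Em 500-530, Acumen) marks blocked Vif-driven A3G degradation.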
* = called active by the depositor; ? = inconclusive; . = no result given; [ ] = dose if it differs, or a comment. A selection: hits, their analogues and other compounds. The true share with any hit is near 1.8%. Calls come from the whole dose curve; as a rule, active = well fitted curve in the direction sought with a large enough effect; inconclusive = small, poorly fitted or top-dose-only effect, or another doubt; inactive = no such curve, though single readings can be large; an effect the other way counts as inactive or inconclusive. Potency is the fitted concentration of half-maximal effect.

SMILES	TrxR1 inh	TrxR1 substrate	VDR inh	Vif-A3F inh	Vif-APOBEC3G blk
O=C1/C(=C/c2c[nH]c3ccccc23)CCC/C1=C\c1c[nH]c2ccccc12	-22%	-3%	-4%	22µM*	?
Cc1ccc(CN(C)C(=O)CCc2nc3sc4c(c3c(=O)[nH]2)CCCC4)o1	50µM*	-3%	?	-11%	-4%
CCOC(=O)C1=C(C)Nc2ccc(C)cc2S1	18%[57.1 µM]	8%[57.1 µM]	?	-3%	0%
Cc1nc2ccccc2nc1-c1csc(-c2ccccc2)n1	?	0%	.	.	0%
CC(=O)c1ccc(NC(=S)Nc2cccc3cnccc23)cc1	22µM*	-8%	?	-22%	4%
O=C(C[n+]1cccc2cccc(O)c21)c1ccc(Cl)cc1	10%	5%	.	.	-22%
CC1=C(C#N)c2nc(N)c(C#N)c(C)c2/C1=C\c1ccc(OCC(=O)O)c(Cl)c1	50µM*	10%	-5%	3%	4%
O=[N+]([O-])c1ccc(-[n+]2ccc3ccccc3c2)c([N+](=O)[O-])c1	0.89µM*	-7%	79µM*	3%	-4%
CCc1cccc(NC(=O)CC(c2ccc(OC)cc2)N2Cc3ccccc3C2=O)c1 (centres undefined)	21%	-7%	10%	-3%	-8%
CC(C)(C)c1nc(S(=O)(=O)c2ccc(Cl)cc2)c(N2CCOCC2)o1	?	2%[57.1 µM]	-28%	-7%	-5%
C[C@]12CCC(=O)C=C1CC[C@@H]1C2[C@@H](O)C[C@@]2(C)[C@H]1CC[C@]2(O)C(=O)CO (some centres undefined)	4%	.	-15%	.	.
S=C(Nc1ccccc1)N1N=C(c2cccs2)CC1c1cccs1 (centres undefined)	21%[57.1 µM]	5%[57.1 µM]	79µM*	6%	3%
COc1ccc(CNC(=O)CCS(=O)(=O)c2ccc(Br)cc2)cc1	-7%	-2%	-12%	-2%	4%
N#C/C(=C\c1ccccc1)C(=O)NNS(=O)(=O)c1ccc(Br)cc1	?	10%[57.1 µM]	45µM*	-23%	2%
COCCN1C=C2C(=O)C(C)(OC(=O)CCC(=O)OC)C(=O)C(Br)=C2C=C1c1ccc(OC)cc1 (centres undefined)	-7%	?	22µM*	1%	4%
O=C(COc1ccc(Cl)cc1)Nc1cnn(Cc2c(Cl)cccc2Cl)c1	31%[57.1 µM]	11%	89µM*	-12%	-1%
O=C1C=C(NC2=CC3OC(c4ccccc4)OCC3OC2=O)CCC1 (centres undefined)	8.9µM*	-12%	79µM*	0%	-25%
COc1ccccc1NC(=O)c1sc2ncn(CC(=O)Nc3ccccc3)c(=O)c2c1C	2%	13%	-8%	25µM*	-3%
O=C(N/N=C/c1ccccc1)c1ccc2c(c1)OCO2	20%	-5%	-13%	0%	-4%
COC1=CC(=O)C(OC)=C(OC)C1=O	50µM*	-9%	-5%	7%	?
NC(=S)NNc1ccc(Cl)c(Cl)c1	3%	1%	?	0%	2%
CC[C@]1(c2ccccc2)C(=O)N(C(=O)OC)N1C(=O)OC	?	3%	?	13%	-7%
Cc1ccc(CSc2ncc(Cl)c(C(=O)NCc3ccccc3)n2)cc1	8%	-1%	6%	-2%	13%
COc1ccc([N+](=O)[O-])cc1N(CC(=O)N1CCN(Cc2ccccc2)CC1)S(C)(=O)=O	?	-6%[57.1 µM]	50µM*	0%	-2%
COc1ccc(C(O)(CCN2CCCCC2)C2CCCCC2)cc1 (centres undefined)	2.8µM*	15%[57.1 µM]	?	14%	1%
SMILES	TrxR1 inh	TrxR1 substrate	VDR inh	Vif-A3F inh	Vif-APOBEC3G blk
Cn1cccc1CC(=O)N/N=C/C=C/c1ccco1	50µM*	-4%	?	-3%	1%
COC(=O)C1=C(O)/C(=C\c2ccc(CNS(=O)(=O)c3ccc(Cl)cc3)o2)N=C1C	28µM*	-15%	1%	-6%	-1%
CCCc1nnc(SCc2ccc(OC)cc2)n1N	-4%	-7%	25µM*	-1%	-3%
CCN1C(=O)S/C(=C/c2ccsc2)C1=O	1%	-4%	1%	?	1%
Cc1[nH]n(-c2ccccc2)c(=O)c1C(c1ccccc1[N+](=O)[O-])C(C#N)C#N (centres undefined)	?	-4%	89µM*	-4%	0%
O=C1C=CC(=O)N1c1ccc2c(c1)Cc1cc(F)ccc1-2	-74%[57.1 µM]	1%[2.29 µM]	?	0%	-8%
CCOC(=O)c1ccc(N/C=C/C(=O)C(C)(C)C)cc1	13%	-3%	-23%	1%	-11%
CC1(C)Cc2c(C#N)c(N)sc(=S)c2CS1	14µM*	6%[57.1 µM]	?	7%	0%
CCN1CCN(C(=O)c2ccc3c(c2)N(Cc2c(F)cccc2Cl)C(=O)c2ccccc2S3)CC1	7%	-5%	-9%	0%	-2%
Cc1ccc(C)c(S(=O)(=O)/N=C2\C=C(NS(=O)(=O)c3ccccc3)C(=O)c3ccccc32)c1	-13%	-10%	-15%	0%	1%
Cc1cc(C(=O)NN)c(C)o1	18%	2%	-16%	-9%	1%
Cc1nc2ccccc2n1CCc1nc2c3ccccc3nc(SCc3ccccc3F)n2n1	18%[57.1 µM]	5%[57.1 µM]	5%	0%	0%
Cc1ccc(CCNC(=O)CS(=O)Cc2nc(-c3ccccc3C)oc2C)cc1 (centres undefined)	-4%	-8%	-11%	-2%	3%
Cc1ccc(C(=O)Nc2nc(C)c(C(=O)N(C)C)s2)o1	-11%	-17%	-11%	0%	6%
CCCC(=O)Oc1c(Sc2ccc(Cl)cc2)c(C)nn1-c1ccccc1	50%	-3%	50µM*	-2%	5%
CC(=O)Nc1ccc2c(c1)Cc1cc(N3C(=O)C=CC3=O)ccc1-2	?	12%[57.1 µM]	28µM*	3%	-17%
CC(=O)Oc1ccccc1/C=C/c1ccc2ccccc2[n+]1C	20µM*	-13%	-16%	7%	1%
Cc1ccccc1-c1ccc2ncnc(-n3ccnc3)c2c1	.	.	14µM*	.	.
COc1ccc(C(=O)N2CCC[C@@]3(CCN(c4cccc(-c5ccccc5)c4)C3)C2)cc1	.	.	40µM*	.	.
COc1cc(C(=O)NC(=S)Nc2cccc3nc(C)ccc23)cc(OC)c1OC	24%[57.1 µM]	5%[57.1 µM]	13%	-9%	-3%
CCOc1ccc(C2=CSC3=NCCN23)cc1Cl	24%[57.1 µM]	6%	79µM*	-11%	1%
N[C@H](C(=O)O)C1C(C(=O)O)C1C(=O)O (some centres undefined)	.	.	-3%	.	.
CC1(c2nnc(Cc3ccccc3)o2)CC(c2ccc(C#N)cc2)=NO1 (centres undefined)	16µM*	6%	?	4%	3%
